Usually AC50 stands for the concentration giving half of the maximal activity seen.

Records with an inconclusive call do not appear. Active and inactive are the calls of the source. How the source made its calls: active means hit-call score of the fitted dose curve at least 0.9, where 1 is the maximum; inconclusive means response in the unintended direction; inactive means score below 0.9.

Chain of human Protein Tyrosine Phosphatase Receptor Type B (PTPRB), PTPRB (gene 5787) (P23467 whole entry, looked up): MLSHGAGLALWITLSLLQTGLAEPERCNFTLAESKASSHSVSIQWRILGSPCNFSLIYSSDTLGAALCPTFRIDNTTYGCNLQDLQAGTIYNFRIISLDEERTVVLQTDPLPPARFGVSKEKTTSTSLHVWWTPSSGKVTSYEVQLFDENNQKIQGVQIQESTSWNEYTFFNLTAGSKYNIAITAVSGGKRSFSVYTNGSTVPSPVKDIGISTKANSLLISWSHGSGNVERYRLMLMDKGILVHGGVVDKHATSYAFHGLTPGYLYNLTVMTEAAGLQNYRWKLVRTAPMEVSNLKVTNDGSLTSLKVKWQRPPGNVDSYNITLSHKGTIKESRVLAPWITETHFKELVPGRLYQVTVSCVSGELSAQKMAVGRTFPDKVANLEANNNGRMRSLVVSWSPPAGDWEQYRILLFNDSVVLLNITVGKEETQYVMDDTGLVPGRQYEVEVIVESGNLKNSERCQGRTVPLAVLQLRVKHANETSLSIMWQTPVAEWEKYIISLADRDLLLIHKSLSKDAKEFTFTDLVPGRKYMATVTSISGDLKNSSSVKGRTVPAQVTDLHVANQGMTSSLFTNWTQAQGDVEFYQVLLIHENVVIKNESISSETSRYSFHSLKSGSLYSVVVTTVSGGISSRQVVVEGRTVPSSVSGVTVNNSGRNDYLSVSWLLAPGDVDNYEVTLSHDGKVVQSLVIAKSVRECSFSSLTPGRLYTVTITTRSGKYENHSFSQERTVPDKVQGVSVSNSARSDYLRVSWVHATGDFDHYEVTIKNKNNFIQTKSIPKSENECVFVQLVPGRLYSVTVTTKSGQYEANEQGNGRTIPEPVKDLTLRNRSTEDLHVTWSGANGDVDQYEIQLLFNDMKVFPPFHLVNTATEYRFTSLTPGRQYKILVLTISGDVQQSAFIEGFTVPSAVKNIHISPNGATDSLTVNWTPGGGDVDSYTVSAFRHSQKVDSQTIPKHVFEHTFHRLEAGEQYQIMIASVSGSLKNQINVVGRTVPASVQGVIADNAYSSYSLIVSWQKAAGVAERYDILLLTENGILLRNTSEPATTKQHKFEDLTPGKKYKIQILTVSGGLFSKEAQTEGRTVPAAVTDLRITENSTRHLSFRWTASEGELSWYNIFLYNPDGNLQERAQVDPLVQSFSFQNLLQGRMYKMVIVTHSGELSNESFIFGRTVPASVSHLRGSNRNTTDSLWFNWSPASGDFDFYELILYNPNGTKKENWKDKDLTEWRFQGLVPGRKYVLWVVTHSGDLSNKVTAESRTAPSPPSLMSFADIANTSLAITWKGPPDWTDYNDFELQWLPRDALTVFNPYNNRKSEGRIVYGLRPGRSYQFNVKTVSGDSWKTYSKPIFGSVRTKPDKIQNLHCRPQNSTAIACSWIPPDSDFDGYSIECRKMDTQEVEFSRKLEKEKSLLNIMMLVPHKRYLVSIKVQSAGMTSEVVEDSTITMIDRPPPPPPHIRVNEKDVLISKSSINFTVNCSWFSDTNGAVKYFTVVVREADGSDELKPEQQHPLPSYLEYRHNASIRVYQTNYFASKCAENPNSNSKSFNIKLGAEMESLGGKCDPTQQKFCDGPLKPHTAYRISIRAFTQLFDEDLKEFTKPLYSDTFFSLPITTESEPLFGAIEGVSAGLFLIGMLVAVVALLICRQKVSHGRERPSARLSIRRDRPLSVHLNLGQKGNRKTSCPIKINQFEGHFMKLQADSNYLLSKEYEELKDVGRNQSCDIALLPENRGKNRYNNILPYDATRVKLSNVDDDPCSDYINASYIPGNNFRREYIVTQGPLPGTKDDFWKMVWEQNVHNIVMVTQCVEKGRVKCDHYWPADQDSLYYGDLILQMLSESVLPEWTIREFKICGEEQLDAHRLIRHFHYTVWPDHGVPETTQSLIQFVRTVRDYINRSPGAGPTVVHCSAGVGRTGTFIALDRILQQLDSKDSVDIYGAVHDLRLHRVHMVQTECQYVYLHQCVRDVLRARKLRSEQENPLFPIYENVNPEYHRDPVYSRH
Chain of human Protein Tyrosine Phosphatase Non-receptor Type 2 (PTPN2), PTPN2 (gene 5771) (P17706 whole entry, looked up): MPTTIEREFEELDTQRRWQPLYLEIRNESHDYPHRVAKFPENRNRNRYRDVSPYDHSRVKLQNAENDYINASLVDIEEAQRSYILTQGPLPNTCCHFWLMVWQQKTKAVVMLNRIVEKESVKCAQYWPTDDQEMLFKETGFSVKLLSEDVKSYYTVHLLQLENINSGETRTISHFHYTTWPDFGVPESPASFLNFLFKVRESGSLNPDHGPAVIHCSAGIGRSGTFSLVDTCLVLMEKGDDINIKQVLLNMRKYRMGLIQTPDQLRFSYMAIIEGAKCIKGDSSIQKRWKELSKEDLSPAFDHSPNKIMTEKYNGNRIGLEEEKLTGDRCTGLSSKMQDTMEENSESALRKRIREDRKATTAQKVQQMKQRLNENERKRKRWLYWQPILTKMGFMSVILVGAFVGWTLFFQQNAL

The first experiment deals with human Protein Tyrosine Phosphatase Non-receptor Type 2 (PTPN2), PTPN2 (gene 5771) (UniProt P17706). Put plainly: NVS_ENZ_hPTPN2: NovaScreen (NVS) Enzymatic Assay for human Protein Tyrosine Phosphatase Non-receptor Type 2 (PTPN2) (AID 2283207). How it is done:
NVS_ENZ_hPTPN2 is a biochemical, single-readout assay that uses extracted gene-proteins in a cell-free assay. Measurements were taken 1 hour after chemical dosing in a 384-well plate.NVS_ENZ_hPTPN2 is one of one assay component(s) measured or calculated from the NVS_ENZ_hPTPN2 assay. It is designed to make measurements of enzyme activity, a form of enzyme reporter, as detected with fluorescence intensity signals by Fluorescence and electrophoretic mobility shift technology.Data from the assay component NVS_ENZ_hPTPN2 was analyzed into 1 assay endpoint. This assay endpoint, NVS_ENZ_hPTPN2, was analyzed in the positive analysis fitting direction relative to DMSO as the negative control and baseline of activity. Using a type of enzyme reporter, loss-of-signal activity can be used to understand changes in the enzymatic activity as they relate to the gene PTPN2. Furthermore, this assay endpoint can be referred to as a primary readout, because this assay has produced multiple assay endpoints where this one serves a enzymatic activity function. To generalize the intended target to other relatable targets, this assay endpoint is annotated to the phosphatase intended target family, where the subfamily is non-receptor tyrosine phosphatase.
Binding assays used specific radioligands (tritiated, iodinated) with non-radioactive competitive displacement ligands in agonist or antagonist protocols (as indicated) and various reference compounds and inhibitors to titrate specific binding to receptors and transporters. Most enzyme assays (CYPs, kinases, phosphatases, proteases, HDACs) used recombinant protein and specific substrates (fluorescence mostly, some colorimetric and radioactive) and inhibitors, followed by a biochemical separation of substrate and product. All assays for the biochemical HTS were initially run in duplicate at a single concentration (10 uM for CYP450 assays and 25 uM for all others). […] Each assay was run with positive and negative controls, and concurrent controls on every plate. […]
On to `CC(C)O.CC(C)O.OCCN(CCO)CCO.OCCN(CCO)CCO.[Ti]`, for which the AC50 was 0.00229 µM (active).

As to `N#Cc1cccnc1`, the outcome was inactive.

Regarding `CCCCCCCCCCCCOS(=O)(=O)O`, the compound was called inactive.

The target in the next experiment is human Protein Tyrosine Phosphatase Receptor Type B (PTPRB), PTPRB (gene 5787) (UniProt P23467). Put plainly: NVS_ENZ_hPTPRB: NovaScreen (NVS) Enzymatic Assay for human Protein Tyrosine Phosphatase Receptor Type B (PTPRB) (AID 2283211). In short, it runs like this:
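Recombinant human PTPRB with a fluorescent substrate, product separated by electrophoretic mobility shift; read 1 h after dosing. Primary screen in duplicate at 25 uM; actives then retested in concentration series; loss of signal versus DMSO.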
With `CC(C)O.CC(C)O.OCCN(CCO)CCO.OCCN(CCO)CCO.[Ti]`, the AC50 is 0.00229 µM (active).

In the case of `O=C1c2ccccc2C(=O)C1C(=O)C(c1ccccc1)c1ccc(Cl)cc1` (centres undefined), the AC50 was 14.7 µM (active).

Take `COc1nn(C(=O)NS(=O)(=O)c2ccccc2OC(F)(F)F)c(=O)n1C`: the half-maximal activity concentration (AC50) is 6.08 µM (active).

For `N#Cc1cccnc1`, the outcome was inactive.

Regarding `CCCCCCCCCCCCc1cccc(S(=O)(=O)O)c1`, the AC50 is 19.2 µM (active).

As for `O=C(CBr)c1ccc(O)cc1`, the result was inactive.

Source of the values: PubChem BioAssay (EPA / NIEHS).
